SMILES strings stand for the structures. Where “and” joins values, the source holds several entries; their conditions need not be identical. Identical values can stand only once. Out of some 6,400 compounds screened, about 610 (9.5%) were called active. No stated cut-off is given here; in the data, active means activity change below about -70%; inconclusive means no clear call, values can overlap the other calls; inactive means above that. The sample as a whole holds a higher share of actives than the screen did.

A short description of the test: Toxoplasma gondii ME49Luc growth in HeLa cells, luciferase, no IFN-y, primary screen (AID 1259421). Particulars: T. gondii ME49Luc in HeLa, 72 h, active compounds read low, concentration not given here.
For the compound `COc1ccc(Cc2nccc3cc(OC)c(OC)cc23)cc1OC`, the activity change, negative = inhibition was -2.52% (inactive) and -6.18% (inactive).
In the case of `CN1CCN(CCC=C2c3ccccc3Sc3ccc(S(=O)(=O)N(C)C)cc32)CC1`, the activity change, negative = inhibition was 25.4% (inactive) and 73.8% (inactive).
The same measure for `Cc1nc(NC(=O)N2CCC[C@H]2C(N)=O)sc1-c1ccnc(C(C)(C)C(F)(F)F)c1`: -3.31% (inactive); for `O=C(O)C1(Cc2cccc(Nc3nccs3)n2)CCC(Oc2cccc(Cl)c2F)CC1` (stereo not drawn): -34% (inactive); for `CCOc1cc2ncc(C#N)c(Nc3ccc(OCc4ccccn4)c(Cl)c3)c2cc1NC(=O)/C=C/CN(C)C`: -78.7% (active).
The same measure for `C[C@]1(Cn2ccnn2)C(C(=O)O)N2C(=O)CC2S1(=O)=O` (stereo partly drawn): 0.084% (inactive); for `CNC(=O)CN(CCN(CCN(CC(=O)O)CC(=O)NC)CC(=O)O)CC(=O)O.[Gd]`: 9.1% (inactive); for `Cc1[nH]c2ccccc2c1CCNC(=O)c1cccs1`: 9.58% (inactive).
`N#Cc1c(N)nc(SCc2csc(-c3ccc(Cl)cc3)n2)c(C#N)c1-c1ccc(OCCO)cc1`: the activity change, negative = inhibition is -62.2% (inactive).
The same measure for `O=c1cc(N2CCNCC2)oc2c(-c3ccccc3)cccc12`: -75.1% (active) and -94.2% (active); for `CC1(C)C2CC[C@]3(C)C(C(=O)C=C4[C@H]5C[C@@](C)(C(=O)O)CC[C@]5(C)CC[C@]43C)[C@@]2(C)CC[C@@H]1O` (stereo partly drawn): 1.01% (inactive); for `Oc1cc2c(c(Cl)c1O)CCNC[C@@H]2c1ccccc1`: -18.1% (inactive).
The same measure for `Cc1cc2nc3c(=O)[nH]c(=O)nc-3n(CC(O)C(O)C(O)CO)c2cc1C` (stereo not drawn): 28.7% (inactive) and -4.94% (inactive); for `CC(=O)O[C@@]12CO[C@@H]1C[C@H](O)[C@@]1(C)C(=O)[C@H](O)C3=C(C)[C@@H](OC(=O)[C@H](O)[C@@H](NC(=O)OC(C)(C)C)c4ccccc4)C[C@@](O)([C@@H](OC(=O)c4ccccc4)[C@H]21)C3(C)C`: -73.3% (active) and -80.3% (active).
For the compound `Cc1nccc2[nH]c(=O)ccc12`, the activity change, negative = inhibition is 4.39% (inactive).
The same measure for `CC(C)[C@@H](N)C(=O)O`: 5.34% (inactive); for `COc1cc(C(=O)NC2CCCNC2)cc(OC)c1OC` (stereo not drawn): 25.6% (inactive).
`Oc1cccc(-c2c3nc(c(-c4cccc(O)c4)c4ccc([nH]4)c(-c4cccc(O)c4)c4nc(c(-c5cccc(O)c5)c5ccc2[nH]5)C=C4)C=C3)c1`: the activity change, negative = inhibition is 8.49% (inactive).

These data come from PubChem BioAssay AID1259421 (Broad Institute, 2018).
